# Screens from PubChem BioAssay.
# Y pestis TopoI: blocks Yersinia pestis topoisomerase I activity. activity, % at 10 µM. Y. pestis Topo-I cleavage product accumulation, plate reader. AID 504884. actives 0.064% (n = 360,000); in the data active = activity above about 50%, passing the limit was not always enough
# FadD28 binding: M. tuberculosis FadD28 bisubstrate binding inhibition; FadD28 bisubstrate probe binding, fluorescence polarization; inhibition, % at 12.5 µM; actives 0.22% (n = 360,000); in the data active = inhibition above about 8.5%, passing the limit was not always enough
# TcdB GH inh: inhibitors of Clostridioides difficile toxin B glycohydrolase; P18177; TcdB glycohydrolase enzymatic assay, plate reader; inhibition, % at 9.99 µM; actives 0.24% (n = 350,000); in the data active = inhibition above about 10%
# BioA inh: BioA (M. tuberculosis) enzyme inhibition; AID 602481; purified M. tuberculosis BioA enzyme, plate reader; inhibition, % at 9.99 µM; actives 0.096% (n = 360,000); in the data active = inhibition above about 40%
# DUSP3 inh: blocks human VHR1 dual specificity phosphatase; P51452; recombinant VHR phosphatase, pNPP absorbance; inhibition, % at 13.3 µM; actives 0.52% (n = 290,000); AID 1654; in the data active = inhibition above about 50%
# Target sequence (P51452 whole entry, looked up): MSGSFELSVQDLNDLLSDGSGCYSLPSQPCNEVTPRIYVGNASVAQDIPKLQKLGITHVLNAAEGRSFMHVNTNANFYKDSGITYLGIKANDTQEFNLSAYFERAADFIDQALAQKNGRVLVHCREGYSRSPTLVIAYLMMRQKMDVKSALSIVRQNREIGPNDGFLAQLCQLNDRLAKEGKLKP
# MazF activator: increases E. coli MazEF RNase cleavage of RNA; P0AE70; FAM/BHQ RNA-DNA oligo cleavage fluorescence, 5 h; activation, % at 20 µM; actives 0.32% (n = 350,000); in the data active = activation above about 50%
# Target sequence (P0AE70 whole entry, looked up): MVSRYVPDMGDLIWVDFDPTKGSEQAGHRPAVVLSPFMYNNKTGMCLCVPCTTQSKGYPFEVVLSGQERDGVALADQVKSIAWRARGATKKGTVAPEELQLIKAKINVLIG
# Hits are given with their value; i = inactive; nt = no result shown. A selection: hits, their analogues and other compounds. The true share with any hit is near 1%.
SMILES,Y pestis TopoI,FadD28 binding,TcdB GH inh,BioA inh,DUSP3 inh,MazF activator
CC(=O)Nc1cnc(-c2ccccc2O)cn1,i,i,12,i,nt,nt
CCCCCCCCCCCCCCCC(O)C[N+](C)(C)CCO (stereo not given),i,35,i,nt,nt,i
O=C(NCCN1CCCCC1)Nc1cccc(F)c1,i,i,i,i,57,i
CCCN1[C@@H]2c3ccc(-c4ccccc4F)c(=O)n3C[C@@H]2[C@@H](CO)[C@@H]1C(=O)N1CCCCC1,nt,nt,i,i,nt,nt
CN1c2ccc(-c3ccccc3)cc2[C@@H]2[C@@H](CCN2C(=O)CN2CCOCC2)[C@H]1CO,nt,nt,i,i,nt,nt
Cc1c(Cl)cccc1-c1ccc(/C=N/n2cnnc2)o1,i,i,nt,i,59,i
Cc1nc(C)c(C(=O)N(c2ccc(F)cc2)C(C(=O)NCC2CCCO2)c2ccccc2)s1 (stereo not given),i,nt,i,i,i,i
S=C(NCc1ccccc1)Nc1ccncc1,i,i,i,i,52.8,i
COc1ccc(C(=O)COC(=O)/C=C/c2ccccc2)cc1,i,i,i,i,i,i
Cc1nn(-c2ccccc2)c2nc(=O)n(-c3ccccc3)cc12,i,i,nt,i,55.9,i
Cc1ccc(C#N)c(SCc2cc3c(cc2Cl)OCO3)n1,i,i,nt,i,i,59
Cc1cc(C)c2c(c1)c(C)cc1nnc(SCC(=O)c3cccs3)n12,i,i,nt,i,i,73.7
O=C(NC1(C(=O)NC2CCCCC2)CCCCC1)c1ccc2c(c1)OCO2,i,i,nt,i,52,i
CC(C)NC(=O)NCC[C@H]1CC[C@@H](NC(=O)CCN2CCCCC2)[C@H](CO)O1,nt,nt,i,i,nt,nt
Cc1ccc(S(=O)(=O)N(C)S(=O)(=O)c2ccc(C#N)cc2)cc1,nt,nt,nt,nt,52.9,nt
CN(C)CC#Cc1ccc([C@H]2[C@@H](CO)N3CCCCN(C(=O)C4CC4)C[C@H]23)cc1,nt,nt,nt,i,nt,nt
CN(C)C(=O)C[C@H]1C=C[C@H](NC(=O)C2CCC2)[C@H](CO)O1,nt,nt,i,i,nt,nt
C[C@@H]1CN([C@@H](C)CO)C(=O)c2cc(NC(=O)C3CCCCC3)ccc2O[C@@H]1CN(C)C(=O)Nc1ccc(C(F)(F)F)cc1,nt,nt,i,i,nt,nt
COc1ccc(NC(=O)c2ccc(N(C)S(C)(=O)=O)cc2)cc1OC,i,i,i,i,i,i
Fc1ccc(Nc2cccc3nccnc23)cc1,i,i,nt,i,i,i
O=C1/C(=C/c2cccs2)SC(=S)N1NS(=O)(=O)c1ccccc1,i,i,i,i,i,i
Cc1nc(C)c(C(=O)N(c2ccccc2F)C(C(=O)NCC2CCCO2)c2ccccc2)s1 (stereo not given),i,nt,i,i,54,i
CC(C)Cn1c(N2CCN(C(=O)c3cccs3)CC2)nc2ccccc21,i,i,nt,nt,i,i
CC1(C)CC(=O)C2=C(C1)OC(N)=C(C#N)[C@@H]2c1ccccc1[N+](=O)[O-],i,i,i,i,i,78.3
COC(=O)C[C@H]1CC[C@@H]2[C@@H](COc3ccc(NC(=O)c4cccc(OC)c4)cc3C(=O)N2C)O1,nt,nt,11,i,nt,nt
SMILES,Y pestis TopoI,FadD28 binding,TcdB GH inh,BioA inh,DUSP3 inh,MazF activator
COc1ccc2cc(C#N)c(SCC(=O)N3CCCC3)nc2c1,i,i,i,i,i,i
Cn1c(/C(C#N)=C/c2ccc(-c3ccc(S(N)(=O)=O)cc3)o2)nc2ccccc21,i,11,nt,i,i,i
O=C(C1CCCC1)N1CC2(C1)[C@H](c1ccccc1)[C@H](CO)N2CC1CC1,nt,nt,i,nt,nt,nt
COc1ccc(OC)c(CCNC(=O)C(C)n2nc(C)c3c(C)n(-c4ccc(C)cc4)nc3c2=O)c1 (stereo not given),i,i,i,i,55.6,i
O=C1O[C@H](c2ccccc2)[C@H](c2ccccc2)N2[C@H]1[C@@H](C(=O)N1CCCCCCC1)[C@]1(C(=O)Nc3ccc(C#CC4=CCCCC4)cc31)[C@H]2c1ccc(O)cc1,nt,nt,i,i,nt,nt
CCOc1ccc(CNC(=O)CCCn2ccc3cc(S(=O)(=O)N4CCCC4)ccc32)cc1,i,i,i,i,i,i
CCOc1ccccc1NC(=O)Cn1cnc2c(cnn2-c2ccc(C)c(C)c2)c1=O,i,i,nt,i,i,162
COc1ccc(NC(=O)CN(C)C(=O)c2ccccc2OC)cc1,i,nt,i,i,51,i
Cc1ccccc1S(=O)(=O)Cc1ccc(C(=O)NCc2cccnc2)o1,i,i,nt,i,i,i
C[C@H](NC(=O)N(C)C[C@@H]1OCc2ccccc2-c2c(n(C)c3ccccc23)C(=O)N([C@H](C)CO)C[C@@H]1C)c1ccccc1,nt,nt,nt,i,nt,nt
COc1ccc(CN2CC3(C2)CN(C(=O)CN(C)C)[C@H](CO)c2[nH]c4cc(OC)ccc4c23)cc1,nt,nt,i,nt,nt,nt
c1coc(Cn2nnnc2CN2CCN(C3CCCC3)CC2)c1,i,i,nt,i,i,102
CC1CN(C(=O)c2cc3cc([N+](=O)[O-])ccc3s2)CC(C)O1 (stereo not given),i,i,i,nt,i,161
CCCN=C1N/C(=C\c2ccco2)C(=O)N1c1ccccc1,i,i,nt,i,i,52
O=C(Nc1ccc2c(c1)OCCO2)C1CCCN1S(=O)(=O)c1ccc(Cl)cc1 (stereo not given),i,i,nt,i,i,i
C[C@H](CO)N1C[C@H](C)[C@H](CN(C)S(=O)(=O)c2ccccc2)Oc2ncc(-c3cccc(C(=O)N(C)C)c3)cc2C1=O,nt,nt,nt,i,nt,nt
CC(C)NC(=O)N[C@H]1CC[C@@H](CCNS(=O)(=O)c2ccc(F)cc2)O[C@H]1CO,nt,nt,i,i,nt,nt
CC(=O)Oc1ccc(/C=N/NS(=O)(=O)c2ccc(C)cc2)c(OC(C)=O)c1,i,i,i,i,53.9,i
O=C(C[C@H]1CC[C@@H](NC(=O)Nc2ccc(F)cc2)[C@@H](CO)O1)NCc1ccccn1,nt,nt,i,i,nt,nt
CCc1ccc[n+](-c2nc3ccccc3nc2C(=C=[N-])C#N)c1,i,i,i,nt,i,577.6
CC(=O)c1cccc(OCC(=O)c2cc(C)n(-c3cc(C)on3)c2C)c1,i,i,16,i,i,i
CCC(=O)N(C)C[C@@H]1Oc2cc(C#CCOC)ccc2S(=O)(=O)N([C@H](C)CO)C[C@@H]1C,nt,nt,i,i,nt,nt
COc1ccc(-c2cn(CC[C@H]3CC[C@@H](NS(=O)(=O)c4ccccc4C)[C@H](CO)O3)nn2)cc1,nt,nt,i,i,nt,nt
CN1c2ccc(-c3cccc(F)c3)cc2[C@H]2[C@H](CCN2C(=O)c2cccc(F)c2)[C@@H]1CO,nt,nt,i,nt,nt,nt
